Where “and” joins values, the source holds several entries; their conditions need not be identical. Equal entries are not always repeated. Values without a mark were called inactive. Records with an inconclusive call do not appear. A call without a number means that no potency is given here. Calls of active or inactive are those of the source. Unless noted, the call rests on the fitted dose curve; in most records, active means well fitted curve in either direction with a large enough effect (not every such curve was filed as active); inconclusive means small, poorly fitted or top-dose-only effect, or another doubt; inactive means flat fitted curve, though single readings scatter.
How the values were obtained:
[1] = AP1 Signaling Pathway (AID 357); conditions: ME-180 AP-1-bla reporter, EGF-induced, beta-lactamase ratio, 5 h; at 7.69 µM (top of the series) unless noted;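 further: ME-180 reporter cells stimulated with EGF at its EC50 level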
In short: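 Beta-lactamase reporter under AP-1 response element, ME-180 background. Stimulus: EC50 EGF. Compound exposure 5 h, 37 °C. Detection: CCF4, 2.5 h RT, 460/530 nm. Values: AC50 from titration.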

[2] = target: Cytochrome P450 1A2 (Homo sapiens) (UniProt P05177); assay: p450-cyp1a2 (AID 410; calls by dose curve; further: potency means the concentration at half of the fitted maximal effect)
Cytochrome P450 1A2 (Homo sapiens), sequence (P05177 whole entry, looked up): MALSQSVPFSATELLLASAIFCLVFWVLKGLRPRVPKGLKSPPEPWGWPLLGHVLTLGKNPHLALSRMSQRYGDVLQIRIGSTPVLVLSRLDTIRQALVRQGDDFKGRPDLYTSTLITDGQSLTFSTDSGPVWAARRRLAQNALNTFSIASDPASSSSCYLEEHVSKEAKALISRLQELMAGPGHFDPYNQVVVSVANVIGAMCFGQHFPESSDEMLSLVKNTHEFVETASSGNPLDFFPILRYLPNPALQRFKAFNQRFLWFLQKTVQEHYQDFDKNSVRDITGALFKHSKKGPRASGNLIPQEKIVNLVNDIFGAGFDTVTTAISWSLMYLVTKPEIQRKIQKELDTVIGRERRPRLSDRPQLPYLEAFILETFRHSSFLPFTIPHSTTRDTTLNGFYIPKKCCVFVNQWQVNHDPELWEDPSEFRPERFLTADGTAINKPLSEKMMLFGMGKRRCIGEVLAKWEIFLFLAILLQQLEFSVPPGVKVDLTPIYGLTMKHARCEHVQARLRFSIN
In short: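 Luminescent readout of luciferin formed from Luciferin-ME by human CYP1A2; data normalized against complete inhibition by 57 uM furafylline. Enzyme 20nM, substrate 100uM at Km, 100mM KPO4 buffer, 60 min reaction at room temperature.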

[3] = NFAT Signaling Pathway (AID 444); conditions: Jurkat NFAT-bla M1, carbachol, beta-lactamase ratio, 5 h; at 7.69 µM (top of the series) unless noted;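 further: carbachol stimulus at about its EC50 of 1 µM final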
In short: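 Jurkat cells with NFAT-driven β-lactamase reporter and co-expressed M1 receptor, stimulated with carbachol (final 1 uM, ~EC50), compound titration, 5 h at 37 °C. CCF4 loaded 1 h at RT; 460/530 nm ratio gave %activity and AC50.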

[4] = target: Glucocorticoid receptor (Homo sapiens) (UniProt P04150); assay: GR-GFP Redistribution (AID 450;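 active means compounds whose dose series gives a full or clear partial fitted curve of increased nuclear translocation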; further: potency means the concentration at half of the fitted maximal effect); conditions: U2OS GR-GFP nuclear translocation, laser cytometry, 2 h
Glucocorticoid receptor (Homo sapiens), sequence (P04150 whole entry, looked up, the tested form may be a part): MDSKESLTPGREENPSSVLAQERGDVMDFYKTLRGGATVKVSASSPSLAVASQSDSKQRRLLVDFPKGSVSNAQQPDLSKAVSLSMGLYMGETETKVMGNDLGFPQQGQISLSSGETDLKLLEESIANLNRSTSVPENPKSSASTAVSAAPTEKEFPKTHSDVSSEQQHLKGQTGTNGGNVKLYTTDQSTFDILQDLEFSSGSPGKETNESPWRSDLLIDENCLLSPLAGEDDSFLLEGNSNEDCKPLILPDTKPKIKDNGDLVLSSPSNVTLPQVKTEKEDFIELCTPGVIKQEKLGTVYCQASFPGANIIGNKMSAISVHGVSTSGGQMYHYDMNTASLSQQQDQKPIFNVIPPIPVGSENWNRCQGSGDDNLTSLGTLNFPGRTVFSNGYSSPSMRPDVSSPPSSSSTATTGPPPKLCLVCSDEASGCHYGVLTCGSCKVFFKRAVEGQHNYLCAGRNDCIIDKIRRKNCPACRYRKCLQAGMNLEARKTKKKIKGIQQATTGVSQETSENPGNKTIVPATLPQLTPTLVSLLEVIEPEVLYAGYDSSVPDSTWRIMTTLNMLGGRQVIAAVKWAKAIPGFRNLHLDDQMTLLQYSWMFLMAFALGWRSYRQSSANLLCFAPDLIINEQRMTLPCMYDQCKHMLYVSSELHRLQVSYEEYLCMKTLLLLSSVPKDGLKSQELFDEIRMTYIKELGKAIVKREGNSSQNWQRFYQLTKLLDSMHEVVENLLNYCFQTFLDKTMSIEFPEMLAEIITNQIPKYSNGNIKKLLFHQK

[5] = target: Glucocorticoid receptor (Homo sapiens) (UniProt P04150); assay: GR-EFC Redistribution (AID 451; calls by dose curve; further: potency means the concentration at half of the fitted maximal effect); conditions: CHO-K1 GR-EFC translocation, beta-gal luminescence, 2 h
In short: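 CHO-K1 cells expressing nuclear EA and GR-ED fragments of b-gal; compounds titrated up to 46 uM final, 2 h at 37 C. GR nuclear translocation read as complemented b-gal luminescence after 1 h RT detection.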

[6] = target: Mitogen-activated protein kinase 10 (Mus musculus) (UniProt Q61831); assay: JNK3 AlphaScreen Assay (AID 530);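 further: kinase came from lysate of stimulated human HepG2 cells; signal reports phosphorylation of biotinylated GST-cJun 1-79 at Ser73 with 10 µM ATP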
In short: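 Pre-activated (IL-1β/TNFα) JNK3 in HepG2 lysates phosphorylates biotin-GST-cJun(1-79), 10 uM ATP; anti-phospho-cJun(Ser73) AlphaScreen read at room temperature, pH 7.6 Tris buffer. Compounds pre-incubated 15 min as titrations.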

[7] = target: Guanine nucleotide-binding protein G(i) subunit alpha-1 (Homo sapiens) (UniProt P63096); assay: qHTS Assay for Inhibitors of RGS12 GoLoco Motif Activity (Green Fluorophore) (AID 879; active means well fitted curve in the direction sought with a large enough effect; an effect the other way counts as inactive or inconclusive;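 further: negative values mean loss of peptide binding seen as reduced polarization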)
Guanine nucleotide-binding protein G(i) subunit alpha-1 (Homo sapiens), sequence (P63096 whole entry, looked up): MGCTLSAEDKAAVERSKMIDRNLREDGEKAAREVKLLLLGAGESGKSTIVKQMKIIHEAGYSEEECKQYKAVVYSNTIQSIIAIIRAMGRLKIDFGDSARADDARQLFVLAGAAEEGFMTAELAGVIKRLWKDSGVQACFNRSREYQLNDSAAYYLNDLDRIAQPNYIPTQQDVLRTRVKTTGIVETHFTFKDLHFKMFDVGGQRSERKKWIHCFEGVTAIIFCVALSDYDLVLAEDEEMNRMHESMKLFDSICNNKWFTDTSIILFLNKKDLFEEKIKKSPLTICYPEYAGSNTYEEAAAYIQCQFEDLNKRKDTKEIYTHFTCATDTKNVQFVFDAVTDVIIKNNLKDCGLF
In short: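 Fluorescence polarization assay: 50 nM Gαi1 with 10 nM FITC-labeled RGS12 GoLoco peptide in 10 mM Tris pH 7.5, 150 mM NaCl, 0.1 mM GDP, 0.05% NP40, 10 min at room temperature with compound.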

[8] = target: Pyruvate kinase (Leishmania mexicana) (UniProt Q27686); assay: qHTS Validation Assay for Inhibitors of Leishmania Mexicana Pyruvate Kinase (AID 945; active means well fitted curve in the direction sought with a large enough effect; an effect the other way counts as inactive or inconclusive)
Pyruvate kinase (Leishmania mexicana), sequence (Q27686 2-499 E452W): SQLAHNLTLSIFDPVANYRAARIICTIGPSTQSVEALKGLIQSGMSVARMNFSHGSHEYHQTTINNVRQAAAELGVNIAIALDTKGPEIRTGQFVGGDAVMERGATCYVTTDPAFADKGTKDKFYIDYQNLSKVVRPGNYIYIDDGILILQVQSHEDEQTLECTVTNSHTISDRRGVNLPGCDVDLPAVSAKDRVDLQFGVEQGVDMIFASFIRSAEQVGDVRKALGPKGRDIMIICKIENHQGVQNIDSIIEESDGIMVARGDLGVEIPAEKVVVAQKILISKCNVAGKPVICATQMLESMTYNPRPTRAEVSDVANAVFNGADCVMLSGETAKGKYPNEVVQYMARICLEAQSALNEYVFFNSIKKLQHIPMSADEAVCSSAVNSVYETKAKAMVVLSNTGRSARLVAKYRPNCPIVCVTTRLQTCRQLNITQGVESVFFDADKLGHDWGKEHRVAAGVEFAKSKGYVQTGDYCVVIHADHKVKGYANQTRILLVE
In short: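 Luminescent ATP detection (PKLight) after a 1 h room-temperature reaction of 0.2 nM LmPYK E451W mutant with 0.5 mM PEP and 0.1 mM ADP at pH 7.2. Activity is normalized to DMSO-only control wells.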

[9] = target: Pyruvate kinase PKM (Homo sapiens) (UniProt P14618); assay: qHTS Assay for Activators of Human Muscle Pyruvate Kinase (AID 954; active means well fitted curve in the direction sought with a large enough effect, not every such curve was filed as active)
Pyruvate kinase PKM (Homo sapiens), sequence (P14618 whole entry, looked up): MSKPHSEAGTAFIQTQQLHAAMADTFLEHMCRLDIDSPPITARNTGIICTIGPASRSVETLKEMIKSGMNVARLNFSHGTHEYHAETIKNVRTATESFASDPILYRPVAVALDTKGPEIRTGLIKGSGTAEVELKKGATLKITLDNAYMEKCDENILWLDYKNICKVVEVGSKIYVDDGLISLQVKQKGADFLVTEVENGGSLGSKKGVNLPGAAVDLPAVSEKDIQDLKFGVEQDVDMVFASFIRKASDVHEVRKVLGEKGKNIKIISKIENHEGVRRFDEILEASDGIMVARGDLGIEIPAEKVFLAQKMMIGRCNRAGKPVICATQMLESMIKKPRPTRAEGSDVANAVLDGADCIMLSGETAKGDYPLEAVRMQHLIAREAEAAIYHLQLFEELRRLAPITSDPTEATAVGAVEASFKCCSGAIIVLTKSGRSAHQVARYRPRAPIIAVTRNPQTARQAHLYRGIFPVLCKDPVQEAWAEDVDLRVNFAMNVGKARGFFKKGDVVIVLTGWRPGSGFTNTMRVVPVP
In short: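 Luminescence from a luciferase ATP-detection/stop reagent reported PKM2 activity. Reactions contained 0.1 nM purified human enzyme, 0.5 mM PEP, 0.1 mM ADP and 7 mM MgCl2 at pH 7.2, run 1 h at RT.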

[10] = target: Alpha-galactosidase A (Homo sapiens) (UniProt P06280); assay: Counterscreen for Glucocerebrosidase Inhibitors: qHTS Assay for Human alpha-Galactosidase at pH 4.5 (AID 992; active means well fitted curve in the direction sought with a large enough effect; an effect the other way counts as inactive or inconclusive)
Alpha-galactosidase A (Homo sapiens), sequence (P06280 whole entry, looked up): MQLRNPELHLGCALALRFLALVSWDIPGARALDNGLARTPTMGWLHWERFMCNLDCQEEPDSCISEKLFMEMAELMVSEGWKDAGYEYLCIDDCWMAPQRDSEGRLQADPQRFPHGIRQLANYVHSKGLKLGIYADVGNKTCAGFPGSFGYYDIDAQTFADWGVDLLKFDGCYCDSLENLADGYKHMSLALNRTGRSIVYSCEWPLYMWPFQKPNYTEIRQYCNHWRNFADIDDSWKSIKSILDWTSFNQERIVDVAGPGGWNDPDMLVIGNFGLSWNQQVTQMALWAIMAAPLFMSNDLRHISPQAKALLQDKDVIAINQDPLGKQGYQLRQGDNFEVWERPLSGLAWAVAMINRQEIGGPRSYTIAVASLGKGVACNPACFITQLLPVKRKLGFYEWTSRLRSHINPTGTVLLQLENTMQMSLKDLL
In short: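 Enzyme at 2 nM final was combined with compound (0.7 nM to 77 uM) and 80 uM 4-methylumbelliferyl alpha-D-galactopyranoside in 50 mM citric acid, 0.005% Tween-20, pH 4.5. After 20 min at room temperature, fluorescence was read (Ex 365/Em 440 nm); AC50 came from Hill fits.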

[11] = target: alpha-glucosidase (Oryza sativa, rice) (UniProt Q653V4); assay: Counterscreen for Glucocerebrosidase Inhibitors: qHTS Assay for Rice alpha-Glucosidase at pH 5.0 (AID 997; active means well fitted curve in the direction sought with a large enough effect; an effect the other way counts as inactive or inconclusive)
In short: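 Rice alpha-glucosidase (4 nM final) with 400 uM 4-methylumbelliferyl-alpha-D-glucopyranoside in citrate buffer pH 5.0, 20 min at room temperature, stopped at pH 10; fluorescence 365/440 nm, compounds 0.7 nM–77 uM, AC50 from Hill fits.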

[12] = target: 3',5'-cyclic-AMP phosphodiesterase 4B (Homo sapiens) (UniProt Q07343); assay: qHTS Assay for Inhibitors of PDE-IV (AID 607; active means well fitted activation curve with a large enough effect in the main read-out, with a control signal flat, not every such curve was filed as active)
3',5'-cyclic-AMP phosphodiesterase 4B (Homo sapiens), sequence (Q07343 whole entry, looked up): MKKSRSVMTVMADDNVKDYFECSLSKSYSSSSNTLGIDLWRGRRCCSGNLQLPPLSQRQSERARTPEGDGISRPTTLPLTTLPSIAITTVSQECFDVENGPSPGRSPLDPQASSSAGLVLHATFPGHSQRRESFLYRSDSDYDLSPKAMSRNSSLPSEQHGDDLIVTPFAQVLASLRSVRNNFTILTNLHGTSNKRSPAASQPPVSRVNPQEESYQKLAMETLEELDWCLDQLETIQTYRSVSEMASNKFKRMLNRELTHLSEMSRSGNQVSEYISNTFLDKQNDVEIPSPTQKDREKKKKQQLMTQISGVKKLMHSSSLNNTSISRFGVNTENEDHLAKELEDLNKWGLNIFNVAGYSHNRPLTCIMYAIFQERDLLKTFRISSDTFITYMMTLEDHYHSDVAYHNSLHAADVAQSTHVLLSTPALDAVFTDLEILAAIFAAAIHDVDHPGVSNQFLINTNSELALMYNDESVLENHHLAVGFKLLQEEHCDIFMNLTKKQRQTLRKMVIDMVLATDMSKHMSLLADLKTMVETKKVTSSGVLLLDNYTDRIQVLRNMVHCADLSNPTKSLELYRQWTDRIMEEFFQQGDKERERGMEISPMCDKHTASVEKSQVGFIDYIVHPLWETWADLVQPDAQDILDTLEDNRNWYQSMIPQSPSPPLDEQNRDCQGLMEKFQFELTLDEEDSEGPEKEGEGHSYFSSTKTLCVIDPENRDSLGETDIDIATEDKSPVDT
In short: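 ACTOne HEK293 cells carry a modified cAMP-gated CNG channel and express endogenous PDE4; plated 1000 cells/well, compounds up to 22.9 uM final. Membrane-potential dye fluorescence (ex 535/em 590) was read; parental cells received 10 uM forskolin + 100 uM RO 20-1724.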

[13] = Stat Signaling Pathway (AID 446); conditions: ME-180 SIE beta-lactamase reporter, IL-6 stimulated, 5 h;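 further: ME-180 cervical cancer cells given 40 pM IL-6 alongside compound; SIE-controlled beta-lactamase reporter measured as 460/530 nm FRET emission ratio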
In short: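 ME-180 SIE-bla cells; overnight plating; cpd + IL-6 40 pM, 5 h, 37 C; LiveBLAzer 2.5 h RT; 460/530 nm emission ratio. Normalized to 300 pM IL-6 and 125 nM JAK inhibitor controls.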

[14] = at 7.69 µM (top of the series) unless noted

CNC(=O)[C@@H]1O[C@@H](n2cnc3c(N)ncnc32)[C@@H](O)[C@H]1O
activity change, negative = inhibition [1]: -10.7% [at 38 µM] | Potency [2]: inactive | activity change, negative = inhibition [3]: 6.42% [at 38 µM] | Potency [4]: > 46 µM | Potency [5]: > 46 µM | Potency [6]: inactive | outcome [7]: inactive | outcome [8]: inactive | outcome [9]: inactive | outcome [10]: inactive | Potency [11]: inactive

CCc1cccc2c3c([nH]c12)[C@](CC)(CC(=O)O)OCC3
activity change, negative = inhibition [1]: 6.07% [at 38 µM] | Potency [2]: inactive | activity change, negative = inhibition [3]: -5.71% [at 38 µM] | Potency [6]: inactive | Potency [12]: inactive

O=c1[nH]c(=O)n([C@H]2C[C@H](O)[C@H](CO)O2)cc1Br
activity change, negative = inhibition [1]: 14.9% [at 38 µM] | Potency [2]: inactive | activity change, negative = inhibition [3]: 2.6% [at 38 µM] | activity, negative = inhibition [13, 14]: 4.48% [at 38 µM] | Potency [6]: inactive | Potency [12]: inactive

Nc1nc(Cl)nc2c1ncn2[C@@H]1O[C@@H](COP(=O)(O)OP(=O)(O)OP(=O)(O)O)[C@@H](O)[C@H]1O
activity change, negative = inhibition [1]: 18.9% [at 38 µM] | Potency [2]: inactive | activity change, negative = inhibition [3]: 9.46% [at 38 µM] | Potency [4]: > 46 µM | Potency [5]: > 46 µM | Potency [6]: inactive | Potency [12]: inactive | outcome [7]: inactive | outcome [8]: inactive | outcome [9]: inactive | outcome [10]: inactive | Potency [11]: inactive

COC(=O)[C@H](N)Cc1ccc(Cl)cc1
activity change, negative = inhibition [1]: 4.51% [at 38 µM] | Potency [2]: 3.16 µM (active) | activity change, negative = inhibition [3]: 3.08% [at 38 µM] | Potency [4]: > 46 µM | Potency [5]: > 46 µM | Potency [6]: inactive | Potency [12]: inactive | outcome [7]: inactive | outcome [8]: inactive | outcome [9]: inactive | outcome [10]: inactive | Potency [11]: inactive

CCC[C@@H]1O[C@@H]2C[C@@H]3[C@@H]4CCC5=CC(=O)C=C[C@@]5(C)[C@H]4[C@H](O)C[C@@]3(C)[C@@]2(C(=O)CO)O1
activity change, negative = inhibition [1]: 8.13% [at 38 µM] | Potency [2]: inactive | activity change, negative = inhibition [3]: 9.04% [at 38 µM] | activity, negative = inhibition [13, 14]: 6.66% [at 38 µM] | Potency [6]: inactive | Potency [12]: inactive

Sc1ccc2ccccc2c1CNCc1ccccc1
activity change, negative = inhibition [1]: 12.3% | Potency [2]: 1.26 µM (active) | activity change, negative = inhibition [3]: -0.525% | Potency [4]: > 46 µM | Potency [5]: > 9.22 µM | Potency [6]: inactive | Potency [12]: inactive

CC(C)C[C@H]1C(=O)N2CCC[C@@H]2[C@]2(O)O[C@](NC(=O)[C@H]3C=C4c5cccc6[nH]c(Br)c(c56)C[C@H]4N(C)C3)(C(C)C)C(=O)N12
activity change, negative = inhibition [1]: -28.4% [at 17.2 µM] | Potency [2]: inactive | activity, negative = inhibition ([13]; at 17.2 µM (top of the series)): -20.4% | activity, negative = inhibition ([13]; at 38 µM (top of the series)): -18.7% | Potency [4]: > 46 µM and > 20.6 µM | Potency [5]: > 46 µM and > 20.6 µM | Potency [6]: inactive | Potency [12]: inactive | outcome [7]: inactive | outcome [8]: inactive | outcome [9]: inactive | outcome [10]: inactive | Potency [11]: inactive

C[N+]1(CCC[N+]2(C)C[C@H]3[C@H](C2)[C@H]2C=C[C@@H]3CC2)CCOCC1 (stereo not given in full)
activity change, negative = inhibition [1]: 0.978% | Potency [2]: inactive | activity change, negative = inhibition [3]: 1.42% | Potency [4]: > 46 µM | Potency [6]: inactive | Potency [12]: inactive

COc1cc2nc(N3CCN(C(=O)OCc4ccccc4)[C@H](C(=O)NC(C)(C)C)C3)nc(N)c2cc1OC
activity change, negative = inhibition [1]: -7.79% [at 38 µM] | Potency [2]: inactive | activity change, negative = inhibition [3]: 3.46% [at 38 µM] | Potency [4]: > 46 µM | Potency [5]: > 46 µM | Potency [6]: inactive | Potency [12]: inactive | outcome [7]: inactive | outcome [8]: inactive | outcome [9]: inactive | outcome [10]: inactive | Potency [11]: inactive

Cc1cn([C@H]2C=C[C@H](CO)O2)c(=O)[nH]c1=O
activity change, negative = inhibition [1]: 11.1% [at 38 µM] | Potency [2]: inactive | activity change, negative = inhibition [3]: 4.45% [at 38 µM] | activity, negative = inhibition [13, 14]: 23.6% [at 38 µM] | Potency [12]: inactive

CCN(CC)[C@@H](C)C(=O)N1c2ccccc2Sc2ccccc21
activity change, negative = inhibition [1]: 14.4% [at 38 µM] | Potency [2]: inactive | activity change, negative = inhibition [3]: -74.6% [at 38 µM] (active) | Potency [4]: > 46 µM | Potency [5]: > 46 µM | Potency [6]: inactive | Potency [12]: inactive

CC#C[C@@]1(O)CC[C@@H]2[C@@H]3CCC4=CC(=O)CCC4=C3[C@@H](c3ccc(N(C)C)cc3)C[C@]21C
activity change, negative = inhibition [1]: 5.58% [at 38 µM] | Potency [2]: 15.8 µM (active) | activity change, negative = inhibition [3]: 7.8% [at 38 µM] | activity, negative = inhibition [13, 14]: -20.9% [at 38 µM] | Potency [12]: inactive

C[C@@H](C(=O)O)c1ccc(C[C@@H]2CCCC2=O)cc1
activity change, negative = inhibition [1]: 14.5% [at 38 µM] | Potency [2]: inactive | activity change, negative = inhibition [3]: 11.1% [at 38 µM] | activity, negative = inhibition [13, 14]: 8.58% [at 38 µM] | Potency [6]: inactive | Potency [12]: inactive | outcome [7]: inactive | outcome [8]: inactive | outcome [9]: inactive | outcome [10]: inactive | Potency [11]: inactive

C=CCN1CCc2c(cc(O)c(O)c2Cl)[C@H](c2ccccc2)C1
activity change, negative = inhibition [1]: -17.1% [at 38 µM] | Potency [2]: 20 µM (active) | activity change, negative = inhibition [3]: -17.9% [at 38 µM] | Potency [4]: > 46 µM | Potency [5]: > 46 µM | Potency [6]: inactive | Potency [12]: inactive | outcome [7]: inactive | outcome [8]: inactive | outcome [9]: inactive | outcome [10]: inactive | Potency [11]: inactive

Source: PubChem BioAssay (NCATS)
